The list is not random: actives were taken first. Their share in the collection is about 10%.
GPT2 inh: Primary qHTS assay for inhibitors of Glutamate pyruvate transaminase 2 (GPT2) | Alanine aminotransferase 2 (Homo sapiens), Q8TD30 | Recombinant GPT2, coupled pyruvate oxidase/HRP Amplex Red fluorescence | Potency, µM (top dose mostly 57.7 µM), inactives show at the top dose activity change, negative = inhibition, hits mostly inhibitors | hit rate 0.25% among 100,000; further: on the % scale 0 is the no-effect control and ±100 the full control effect; nearly all actives have a fitted effect of over 60% in size
Target sequence (Q8TD30 whole entry, looked up): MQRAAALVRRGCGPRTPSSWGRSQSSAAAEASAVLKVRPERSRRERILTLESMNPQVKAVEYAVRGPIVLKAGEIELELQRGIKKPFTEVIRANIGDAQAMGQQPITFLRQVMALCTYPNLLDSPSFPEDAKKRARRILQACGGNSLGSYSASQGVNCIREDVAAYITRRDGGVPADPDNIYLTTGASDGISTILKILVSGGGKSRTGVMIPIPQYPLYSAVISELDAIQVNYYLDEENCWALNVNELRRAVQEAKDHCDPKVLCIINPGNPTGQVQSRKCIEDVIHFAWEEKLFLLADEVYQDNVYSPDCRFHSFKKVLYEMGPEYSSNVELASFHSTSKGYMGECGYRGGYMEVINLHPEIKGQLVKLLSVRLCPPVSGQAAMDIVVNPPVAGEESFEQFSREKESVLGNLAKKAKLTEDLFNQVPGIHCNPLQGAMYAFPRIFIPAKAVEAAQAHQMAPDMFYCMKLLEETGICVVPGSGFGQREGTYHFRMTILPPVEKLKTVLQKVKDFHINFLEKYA
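Inhibition is scored from Amplex Red fluorescence generated when pyruvate oxidase and HRP act on pyruvate released by GPT2. Reactions contain 10ng/uL enzyme, 250uM a-KG and 2mM L-alanine and run 30 min at room temperature.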
HEK cytotox: Cytotoxic Profiling in HEK 293 Cell Line of Diverse Libraries Using Quantitative High-Throughput Screening; HEK 293 viability, ATP luminescence (CellTiter-Glo), 48-72 h; Potency, µM (series often up to 115 µM), inactives show at the highest dose activity change, negative = cytotoxicity, usual class: inhibitors; hit rate 6.6% among 94,000; AID 1345083, 2018; further: on the % scale 0 is the no-effect control and ±100 the full control effect; nearly all actives have a fitted effect of over 60% in size
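Cells seeded first (HEK 293, 250 cells/well), then compound added by pintool. Incubation ran 48 or 72 hr at 37 degree Celsius. CellTiter-Glo was added and luminescence imaged after 10 min at room temperature.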
FLuc inh-1: Firefly luciferase inhibition profiling of diverse chemical library using quantitative high-throughput screening; purified P. pyralis luciferase, luminescence, biochemical; Potency, µM (doses to about 115 µM), usual class: inhibitors; hit rate 2.5% among 76,000; further: on the % scale 0 is the no-effect control and ±100 the full control effect; nearly all actives have a fitted effect of over 65% in size
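Luminescence read by CCD imager after adding enzyme (10nM final) to wells holding compound, titrated in qHTS. Substrates 10uM each D-luciferin and ATP; buffer 50mM Tris acetate pH 7.5, 10mM Mg acetate, Tween-20, BSA.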
NIH3T3 tox: Cytotoxic Profiling in NIH 3T3 Cell Line of Diverse Libraries Using Quantitative High-Throughput Screening | AID 1345082, 2018 | NIH 3T3 viability, CellTiter-Glo ATP luminescence, 48-72 h | Potency, µM (series often up to 96.7 µM), for inactives: at the top dose activity change, negative = cytotoxicity, most hits filed as inhibitors | hit rate 4.3% among 94,000; further: on the % scale 0 is the no-effect control and ±100 the full control effect; nearly all actives have a fitted effect of over 55% in size
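Cells were seeded at 400 per well, treated with pin-transferred compound, and kept 48 or 72 hr at 37 °C before CellTiter-Glo addition and luminescence imaging of cellular ATP.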
hNpr1 antagonist: Natriuretic polypeptide receptor (hNpr1) antagonism - Primary qHTS; Atrial natriuretic peptide receptor 1 (Homo sapiens), P16066; HEK293 hNpr1 GloSensor cGMP, ANP-stimulated luminescence; Potency, µM (series often up to 46.3 µM), for inactives: at the highest dose activity change, negative = inhibition, hits mostly inhibitors; hit rate 1.6% among 76,000; calls by dose curve; further: on the % scale 0 is the no-effect control and ±100 the full control effect; nearly all actives have a fitted effect of over 60% in size
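Compound pre-incubated 30 min at room temperature on GloSensor-loaded HEK293 cells stably carrying hNpr1 and the pGS-40F cGMP biosensor. Stimulation uses hNppA at 0.1 nM final; luminescence is taken at baseline and 20 min post-agonist.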
FLuc SDR no ATP: Firefly luciferase (FLuc-C-HiBiT) SDR gain of signal screen - without ATP. shares compounds with FLuc inh-1. Purified FLuc-C-HiBiT, Nano-Glo HiBiT luminescence, no ATP. Potency, µM (doses to about 32.7 µM), for inactives: top-dose activation (signal gain), hits mostly activators. hit rate 7.8% among 1,300; further: nearly all actives have a fitted effect of over 55% in size
FLuc SDR ATP: Firefly luciferase (FLuc-C-HiBiT) SDR gain of signal screen - plus ATP | shares compounds with FLuc inh-1 | purified FLuc-C-HiBiT + ATP, HiBiT complementation luminescence | Potency, µM (highest dose often 32.7 µM), inactives show top-dose activation (gain of signal), actives largely listed as activators | hit rate 8.7% among 1,300 | AID 1963319, 2024;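 further: signal reports ligand binding via conformational change of the enzyme rather than luciferase catalysis; % of control where 0% means no effect; nearly all actives have a fitted effect of over 55% in size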
FLuc inh-2: Firefly luciferase (FLuc-C-HiBiT) enzymatic inhibition screen - Functional assay; purified FLuc-C-HiBiT enzyme, luciferin luminescence; hit rate 42% among 1,300; shares compounds with FLuc inh-1; Potency, µM (highest dose often 32.7 µM), for the others: top-dose activity change, negative = inhibition, usual class: inhibitors; further: on the % scale 0 is the no-effect control and ±100 the full control effect; nearly all actives have a fitted effect of over 70% in size
An asterisk follows results filed as active; [ ] = remark or other dose. Unless noted, the call rests on the fitted dose curve; in most records, active means well fitted curve in the direction sought with a large enough effect; inconclusive means small, poorly fitted or top-dose-only effect, or another doubt; inactive means no such curve, though single readings can be large; an effect the other way counts as inactive or inconclusive. Potency means the concentration at half of the fitted maximal effect.

`CC1CCc2nc3ncn(Cc4ccc(Cl)cc4)c(=O)c3cc2C1` (centres undefined) gave FLuc SDR no ATP 16.2%, FLuc SDR ATP 12.7% and FLuc inh-2 -8.5%.
For CN(C)c1ccc(C(=O)N[C@H]2C[C@@H](c3nc(-c4ccc5ccccc5c4)no3)N(C)C2)cc1 the results were GPT2 inh -7.2%, HEK cytotox inconclusive, FLuc inh-1 inactive, NIH3T3 tox inconclusive and hNpr1 antagonist -10.6%.
For CSc1ccc(CNC(=O)C2CCN(C(=O)c3ncn4c3COC(c3ccccc3)C4)CC2)cc1 (centres undefined) the results were GPT2 inh 2.7%, HEK cytotox 8.9%, FLuc inh-1 12.6µM*, NIH3T3 tox inactive, hNpr1 antagonist -18.6%, FLuc SDR no ATP 16.2%, FLuc SDR ATP inconclusive and FLuc inh-2 inconclusive.
CCCS(=O)(=O)N1CCC(Oc2ccc(-c3noc(CC)n3)cc2)C1 (centres undefined) was read as GPT2 inh inactive, HEK cytotox inconclusive, FLuc inh-1 inactive, NIH3T3 tox -22.8% and hNpr1 antagonist -2.6%.
Screening Cc1cc(CN2CCc3nc(C(C)C)nc(-c4ccc(Cl)cc4)c3CC2)no1 returned GPT2 inh inactive, HEK cytotox inconclusive and NIH3T3 tox inconclusive.
COc1ccc(C(=O)Nc2noc3ccccc23)cc1 was read as FLuc SDR no ATP 9.89µM*, FLuc SDR ATP 3.13µM* and FLuc inh-2 0.881µM*.
Screening OC[C@H]1CCN(Cc2ccc(-c3ccn[nH]3)o2)C[C@H]1O returned GPT2 inh -17.3%, HEK cytotox 4.5%, FLuc inh-1 inactive, NIH3T3 tox -8.8% and hNpr1 antagonist 2.5%.
`CCOc1ccc(C(=O)Nc2onc3c2CCCC3)cc1` gave FLuc SDR no ATP inconclusive, FLuc SDR ATP 7µM* and FLuc inh-2 1.97µM*.
For N#Cc1c(-n2ncnc2-c2cccc(Cl)c2)sc2c1CCCCC2 the results were FLuc SDR no ATP 29.0%, FLuc SDR ATP inconclusive and FLuc inh-2 1.97µM*.
COCCNc1ncc(-c2cccc(C(C)=O)c2)c2c1OCC2 was read as GPT2 inh 1.9%[88.5 µM], HEK cytotox inconclusive, FLuc inh-1 inconclusive, NIH3T3 tox inconclusive and hNpr1 antagonist -0.3%[70.6 µM].
`O=C(NCCc1ccccc1)C1CCN(C(=O)c2ncn3c2COC(c2ccccc2)C3)CC1` (centres undefined) gave GPT2 inh inactive, HEK cytotox -0.1%, FLuc inh-1 3.16µM*, NIH3T3 tox inactive, hNpr1 antagonist 0.0%, FLuc SDR no ATP 10.6%, FLuc SDR ATP inconclusive and FLuc inh-2 2.48µM*.
Cc1noc(C)c1C(=O)N1CC(CN2C(=O)c3c(c(C)nn3-c3ccccc3)C2C)C1 (centres undefined) was read as HEK cytotox -4.5% and NIH3T3 tox -17.8%.
For CCc1nc(-c2ccc(OC3CCN(C(=O)C4CC4)C3)cc2)no1 (centres undefined) the results were GPT2 inh inactive, HEK cytotox inconclusive, FLuc inh-1 7.94µM*, NIH3T3 tox inconclusive, hNpr1 antagonist inconclusive, FLuc SDR no ATP 27.2%, FLuc SDR ATP 19.9% and FLuc inh-2 inconclusive.
`COc1ccc(CN2CCc3nc(C(=O)NCc4cccc(F)c4)oc3CC2)cc1` gave GPT2 inh -4.9%[88.5 µM], HEK cytotox inconclusive, FLuc inh-1 inactive, NIH3T3 tox inconclusive and hNpr1 antagonist -29.1%[70.6 µM].
Screening c1ccc(CNc2cc(-c3cc(N4CCCCC4)ncn3)c3cc[nH]c3n2)nc1 returned GPT2 inh 3.6%, HEK cytotox inconclusive, FLuc inh-1 7.94µM*, NIH3T3 tox inconclusive, hNpr1 antagonist -1.6%, FLuc SDR no ATP 24.5%, FLuc SDR ATP 12.2% and FLuc inh-2 9.89µM*.
O=C(NC1CCN(Cc2ccc(-c3ccsc3)cc2)C1)c1ccc(C(F)(F)F)cc1 (centres undefined) was read as GPT2 inh inactive, HEK cytotox -30.3% and NIH3T3 tox -28.6%.
CCNC(=O)c1cccc2c1CCN2S(=O)(=O)c1cccc(C)c1 was read as GPT2 inh inactive, HEK cytotox inconclusive, FLuc inh-1 inactive, NIH3T3 tox -22.6% and hNpr1 antagonist -27.9%.
`c1ccc(Nc2ncc(-c3ccccc3)o2)cc1` gave FLuc SDR no ATP inconclusive, FLuc SDR ATP inconclusive and FLuc inh-2 0.785µM*.
`CCCNC(=O)C1C(c2cccc(NC(=O)c3ccc(C)cc3)c2)OC(=O)N1Cc1ccc(C)cc1` (centres undefined) gave GPT2 inh -1.6%, HEK cytotox inconclusive, FLuc inh-1 8.91µM*, NIH3T3 tox inconclusive, hNpr1 antagonist inconclusive, FLuc SDR no ATP 16.3%, FLuc SDR ATP 4.42µM* and FLuc inh-2 4.42µM*.
